Data as given in PubChem BioAssay AID504465 (National Center for Advancing Translational Sciences (NCATS), 2011).
About 210 (10%) of roughly 2,100 compounds were called active. Inconclusive results (about 53%) are left out. The list shows a part of the results. Unmarked numbers belong to inactive results. The call rests on the fitted dose curve; in most records, active means well fitted inhibition curve with a large enough effect; inconclusive means small, poorly fitted or top-dose-only effect, or effect the other way; inactive means no such curve, though single readings can be large or run the other way.

Assay: IN Cell qHTS Assay for Inhibitors of the mTORC1 Signaling Pathway in MEF (Tsc2-/-, p53-/-) Cells: Sytravon; further: nearly all actives have a fitted effect of over 60% in size;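 on activity, negative = inhibition: plate controls were DMSO wells for no effect and 7.5 nM rapamycin full pathway inhibition for full effect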
Settings: phospho-rpS6 immunofluorescence, 24 h; series mostly up to 38.3 µM; activity, negative = inhibition: at the top concentration
Summary of the method: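 Tsc2-/-, p53-/- MEFs (empty-vector) treated with compound 24 h at 37 degree Celsius, then fixed and stained for phospho-rpS6 Ser235/236 (Alexa-488) plus Hoechst. Reported as % positive cells, thresholds set against 7.5 nM rapamycin and DMSO wells.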
Potency means the concentration at half of the fitted maximal effect.

| Structure (SMILES) | activity, negative = inhibition [%] | Potency |
| --- | --- | --- |
| Cc1ccc(C)c(NC(=O)CSc2cn(CC(=O)N3CCCC3)c3ccccc23)c1 | -2.42 | – |
| O=C(NCCCN1CCN(c2ccccc2F)CC1)c1nnc(Cc2ccc(Cl)cc2Cl)o1 | -19.5 | – |
| CC(=O)N1c2ccc(S(=O)(=O)NCC3CCC(C(=O)Nc4cc(C)cc(C)c4)CC3)cc2CC1C (stereo unspecified) | -17.7 | – |
| COc1ccccc1CCNC(=O)C(=O)NCC(c1cccnc1)N1CCN(c2ccccc2)CC1 (stereo unspecified) | -1.98 | – |
| COc1ccc(Nc2nc(Nc3ccc(OC)cc3OC)nc(N3CCOCC3)n2)c(OC)c1 | – | 1.31 µM (active) |
| COc1ccc(NC(=O)c2c(C)oc3ccc(O)c(CN4CCCC(C)C4)c23)cc1 (stereo unspecified) | -13.9 | – |
| Cc1ccc(CCNC(=O)c2c3c(nc4ccccc24)C(=O)N(C2CCCCC2)C3)cc1 | -5.87 | – |
| CCN1CCc2c(sc(NC(=O)CSc3ccccc3)c2-c2nc3ccccc3s2)C1 | 0.735 | – |
| COc1ccc(C(=O)NCC(c2ccc(Cl)cc2)N2CCCCC2)cc1 (stereo unspecified) | -16.4 | – |
| Cc1cccc(C(=O)Nc2ccccc2SCc2cc(=O)c3cccc(C)c3[nH]2)c1 | -11.8 | – |
| Cc1ccccc1NC(=O)CSc1nc2ccc(NC(=O)c3ccccc3)cc2s1 | -6.34 | – |
| COc1cc(/C=C/c2nc(C#N)c(N3CCCCCC3)o2)cc(OC)c1OC | -24.2 | – |
| CCSc1nc2ccccc2c(OCc2cc(C(=O)OC)ccc2OC)c1C(=O)OC | -27.8 | – |
| COc1ccccc1Oc1nc2c(C)cccn2c(=O)c1/C=C(\C#N)c1nc2ccccc2[nH]1 | 21 | – |
| CC(C)COc1ccc(C(=O)NCC2(N3CCN(C)CC3)CCCCC2)cc1 | – | 16.5 µM (active) |
| CCc1ccc(Sc2cc(C(=O)NCCCN3CCCC(C)C3)c3ccccc3n2)cc1 (stereo unspecified) | 6.25 | – |
| COc1ccc(OCc2nc3c4c(-c5ccccc5)c(-c5ccccc5)oc4ncn3n2)cc1 | – | 4.14 µM (active) |
| CC(C)(C)c1ccc(Oc2nc3ccccn3c(=O)c2/C=C(\C#N)c2nc3ccccc3[nH]2)cc1 | 16.3 | – |
| Cc1cccc(CN2CCC(CNc3ncnc4onc(-c5ccc(Cl)cc5)c34)CC2)c1 | – | 7.36 µM (active) |
| CCC1=Nc2cc(C(=O)NC3CCCC3)ccc2Sc2ccc(Cl)cc21 | -14.2 | – |
| Cc1ccc(-c2cnc(NCc3ccc(C(F)(F)F)cc3)n2C)cc1 | -41.9 | – |
| CC1=C(C(=O)Nc2ccc(Cl)cc2)C(c2ccccc2)n2ncc(C(=O)Nc3ccccc3)c2N1 (stereo unspecified) | -25.6 | – |
| O=c1ccc(-c2ccccc2)nn1Cc1ccc(F)cc1Cl | -5.19 | – |
| COc1ccc(CNc2oc(/C=C/c3cccc(OC)c3)nc2C#N)cc1 | -16.9 | – |
| CCc1nn(CC(=O)NCc2ccccc2Cl)c(=O)c2cccn12 | – | 3.29 µM (active) |
| Nc1c(C(=O)c2ccc(F)cc2)sc(Nc2ccccc2F)c1S(=O)(=O)c1ccc(Br)cc1 | 0.296 | – |

| Structure (SMILES) | activity, negative = inhibition [%] | Potency |
| --- | --- | --- |
| COc1ccc(C)cc1NC(=O)c1oc2ccc(S(=O)(=O)N3CCC4(CC3)OCCO4)cc2c1C | 6.25 | – |
| Cc1ccc(CNS(=O)(=O)c2cc(C(=O)Nc3cccc(C(F)(F)F)c3)ccc2F)cc1 | -5.56 | – |
| COC(=O)c1c(NC(=O)c2ccc(S(=O)(=O)N3CCC(C)CC3)cc2)sc2c1CCN(C)C2 | -13.9 | – |
| Cc1ccc(Sc2c(C)nn(C(=O)COc3ccccc3)c2C)cc1 | – | 6.56 µM (active) |
| COc1ccc(CCNC(=O)C(C)n2nc(C)c3sc4ccccc4c3c2=O)c(OC)c1 (stereo unspecified) | – | 4.65 µM (active) |
| Cc1nc2scc(C)n2c(=O)c1S(=O)(=O)Nc1ccc(N2CCN(S(C)(=O)=O)CC2)cc1 | 25.4 | – |
| Cc1cc(-c2ccc(C)c(S(=O)(=O)N3CCOc4ccc(Cl)cc43)c2)on1 | -4.75 | – |
| Cc1ccc(C)c(NC(=O)c2nc(S(=O)(=O)Cc3ccc(F)cc3)ncc2Cl)c1 | – | 3.29 µM (active) |
| COc1ccc(N2CCN(CCCNC(=O)c3cc(Nc4ccccc4OC)nc4ccccc34)CC2)cc1 | 0 | – |
| COc1cccc(C(=O)Nc2ccccc2-c2nnc(-c3cccc(OC)c3)o2)c1 | -24.5 | – |
| CC(=O)Nc1cccc(NC(=O)C(=O)NCCc2sc(-c3ccccc3)nc2C)c1 | – | 2.33 µM (active) |
| CCOC(=O)C1CCN(C(=O)CSc2c3c(nc4ccc(Cl)cc24)CCCC3)CC1 | -16.3 | – |
| Cc1cc(C)cc(-n2c(SCC(N)=O)nc3c([nH]c4ccccc43)c2=O)c1 | -14.5 | – |
| CCC(C(=O)Nc1cc(-c2nc3cccnc3s2)ccc1C)c1ccccc1 (stereo unspecified) | -14.5 | – |
| CCOc1ccc(-n2nc3ccc(NC(=O)c4ccc(-c5cccc(Cl)c5)o4)cc3n2)cc1 | – | 13.1 µM (active) |
| Cc1cc(=O)n(CC(=O)N2CCN(c3ccccc3F)CC2)c2c1c(C)nn2C | -5.56 | – |
| CN(C)S(=O)(=O)c1ccc(C(=O)Nc2ccc(-n3nncc3-c3ccccc3)cc2)cc1 | 6.25 | – |
| Oc1c(C(Nc2ccccn2)c2ccccc2F)ccc2cccnc12 (stereo unspecified) | -19.3 | – |
| COC(=O)c1ccc([C@H]2Nc3ccc(S(=O)(=O)Nc4ccc(F)cc4)cc3[C@H]3C=CC[C@H]32)cc1 | -20.2 | – |
| CCCCNC(=O)CSc1nc2n[nH]c(C)c2c(=N)n1-c1cccc(Cl)c1C | 0 | – |
| Cc1ccc2onc(CC(=O)Nc3cccc(C(F)(F)F)c3)c2c1 | -16.8 | – |
| CC(C)OCCCN1C(=O)c2[nH]nc(-c3ccccc3O)c2C1c1ccc(OCc2ccccc2)cc1 (stereo unspecified) | – | 18.5 µM (active) |
| COc1ccc(CNC(=O)CCCN2C(=O)CSc3c2c(C)nn3-c2ccccc2)cc1 | -4.75 | – |
| COc1ccc(C(=O)N2CCc3cc(OC)c(OC)cc3C2COc2ccc3c(C)cc(=O)oc3c2)c(OC)c1 (stereo unspecified) | -9.89 | – |
| CCCOc1ccc(Oc2nc(NCC(C)C)nc(N(C)C)n2)nn1 | -11.8 | – |
